Screening data as filed in PubChem BioAssay.
TGFb inhibitor: TGF-b pathway inhibition; HepG2 CAGA-GFP TGF-b/SMAD3 reporter, GFP fluorescence, 18 h; TGF-beta stimulated, 500 pg/mL final; 1.2% of 410,000 active; AID 588855; Potency, µM (highest dose often 46.1 µM), for inactives: at the top dose activity, negative = inhibition, hits mostly inhibitors; also: % is scaled to controls: 0 for no effect and ±100 for the full control effect; nearly all actives have a fitted effect of over 65% in size
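Per well, imaged GFP fluorescence of HEPG2 CAGA-GFP cells gives the signal; cells get compound, then TGF-beta (500 pg/mL final), 18 h at 37 degrees C; %Activity versus -TGF-beta and +DMSO controls.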
HTT cytoprotect: protects HTT-Q103 PC12 cells, measured by ATP; PC12 HTT-Q103 induced, cytoprotection, ATP luminescence, 40 h; Potency, µM (top dose mostly 56.4 µM), for the others: cytoprotection (ATP increase), actives largely listed as activators; 0.14% of 230,000 active; also: % of control where 0% means no effect; nearly all actives have a fitted effect of over 45% in size
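Compounds were screened for protection of PC12 cells against cell death after tebufenozide induction (100 nM final) of mutant Huntingtin exon 1 (Q103) fused to GFP.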
ATXN2 expr inh: ATXN2 expression inhibition; HEK-293 ATXN2-luciferase reporter, luminescence, 24 h; Potency, µM (doses to about 57 µM), inactives show at the top dose activity change, negative = inhibition, hits mostly inhibitors; 0.72% of 360,000 active; AID 1745845; also: % is scaled to controls: 0 for no effect and ±100 for the full control effect; nearly all actives have a fitted effect of over 55% in size
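qHTS (up to 57 uM final) was run with 24 h compound exposure of reporter cells at 37 °C. Each well was multiplexed: SteadyGlo luminescence measured ATXN2-luciferase expression after a fluorogenic Gly-Phe-AFC viability readout (25 uM final).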
ATXN viability: reduces viability in counter-screen for ATXN expression inhibitors; S2 cells (HEK-293 line with an ATXN2-luciferase reporter) viability, CellTiter-Fluor protease fluorescence, 24 h; Potency, µM (doses to about 56.7 µM), usual class: cytotoxic; 0.49% of 400,000 active; also: nearly all actives have a fitted effect of over 40% in size
HepG2 tox-1: HepG2 cytotoxicity, counter-screen for TGF-b inhibitors | HepG2 CAGA-GFP viability, ATP luminescence, 18 h | Potency, µM (titrated, usually from 46.1 µM), for the others: top-dose activity change, negative = cytotoxicity, actives largely listed as cytotoxic | 0.76% of 410,000 active | AID 588856
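CellTiter-Glo luminescence gave cytotoxicity after 18 hours at 37 degrees C. The cells were HepG2 CAGA-GFP in 1% FBS DMEM, stimulated with 500 pg/mL TGF-beta after compound addition. %Activity was normalised to no-cell wells (complete cell-killing) and DMSO (no toxicity), and curves were fitted and classified.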
HttQ103 aggreg: mutant huntingtin aggregation inhibition; PC12 HttQ103-GFP aggregates, Acumen cytometry, 40 h; Potency, µM (top dose mostly 46.1 µM), inactives show top-dose activity change, negative = inhibition, actives largely listed as inhibitors; 1.1% of 220,000 active; AID 1688; also: % is scaled to controls: 0 for no effect and ±100 for the full control effect; nearly all actives have a fitted effect of over 60% in size
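PC12 cells with ecdysone-inducible HTT exon1 Q103-GFP, induced by 100 nM tebufenozide, given compounds in a concentration series. GFP aggregates (1–25 um, 6 SD above background) counted in lysates by laser-scanning cytometry, 488 nm excitation.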
TGFb CAGA inh: confirmation of TGF-b signaling inhibitors in HepG2 reporter cells; shares compounds with TGFb inhibitor; HepG2 CAGA-GFP TGF-b reporter, GFP fluorescence, 18 h; cells stimulated with TGF-beta, 500 pg/mL; Potency, µM (series often up to 46.1 µM), without a hit: top-dose activity, negative = inhibition, most hits filed as inhibitors; 63% of 1,600 active; also: % is scaled to controls: 0 for no effect and ±100 for the full control effect; nearly all actives have a fitted effect of over 65% in size
HepG2 tox-2: counter-screen for TGF-b inhibitors: cytotoxicity in HepG2 cells; shares compounds with TGFb inhibitor; HepG2 CAGA-GFP viability, ATP luminescence, 18 h; cells stimulated with TGF-beta, 500 pg/mL; Potency, µM (highest dose often 46.1 µM), for the others: at the highest dose activity, negative = cytotoxicity, actives largely listed as inhibitors; 27% of 1,600 active; also: % is scaled to controls: 0 for no effect and ±100 for the full control effect; nearly all actives have a fitted effect of over 70% in size
TGFb CCL64 inh: orthogonal confirmation of TGF-b inhibitors in CCL64 cells; shares compounds with TGFb inhibitor; CCL64 CAGA-GFP reporter, TGF-b stimulated, GFP fluorescence, 18 h; Potency, µM (doses to about 46.1 µM), inactives show at the top dose activity, negative = inhibition, hits mostly inhibitors; 41% of 1,600 active; also: nearly all actives have a fitted effect of over 65% in size
TGFb COP inh: validation of TGF-b inhibitors in HepG2 COP promoter reporter; shares compounds with TGFb inhibitor; HepG2 COP-GFP TGF-b reporter, GFP fluorescence, 18 h; cells stimulated by added recombinant TGF-beta; Potency, µM (highest dose often 46.1 µM), for inactives: top-dose activity, negative = inhibition, usual class: inhibitors; 3% of 1,600 active; also: nearly all actives have a fitted effect of over 70% in size
* marks the source's active call; other numbers are inactive results; i = inactive; ? = inconclusive; · = no result shown; [ ] = remark or other dose. This is a sample that favours compounds with a hit; in the whole collection about 2.8% have one here. Calls follow the shape of the dose curve; as a rule, active = well fitted curve in the direction sought with a large enough effect; inconclusive = small, poorly fitted or top-dose-only effect, or another doubt; inactive = no such curve, though single readings can be large; an effect the other way counts as inactive or inconclusive. Potency is read from the fitted curve at half-maximal effect.

SMILES	TGFb inhibitor	HTT cytoprotect	ATXN2 expr inh	ATXN viability	HepG2 tox-1	HttQ103 aggreg	TGFb CAGA inh	HepG2 tox-2	TGFb CCL64 inh	TGFb COP inh
O=[N+]([O-])c1ccc(N2CCOCC2)c2cccnc12	-14.2%	-18.9%	·	·	-1.4%	18.1%	·	·	·	·
COc1cccc(C(c2nnnn2C2CCCC2)N2CCC3(CC2)C(=O)NCN3c2ccccc2)c1OC (stereo unspecified)	?	·	?	·	9.5%	·	·	·	·	·
COc1cc2ccccc2c2cc([N+](=O)[O-])oc12	·	-66.0%[10 µM]	·	·	·	·	·	·	·	·
BrCC1C[n+]2c(SCc3ccccc3)nc3sc4c(c3c2O1)CCCC4 (stereo unspecified)	17.0%	-10.5%[10 µM]	33.3%	i	-30.9%	-7.1%[9.22 µM]	·	·	·	·
Nc1c2c(nc3sc4c(c13)CCCCC4)CCCC2	20µM*	-3.4%[10 µM]	-13.6%	?	-14.2%	?	14.6µM*	?	?	94.1%
O=C1NCN(c2ccccc2)C12CCN(C(c1ccccc1)c1nnnn1C1CCCC1)CC2 (stereo unspecified)	11.2µM*	·	-24.4%	?	-1.8%	·	?	2.5%	20.6µM*	3.4%
CCCCn1nnnc1C(c1cccc2ccccc12)N1CCC2(CC1)C(=O)NCN2c1ccccc1 (stereo unspecified)	17.8µM*	·	-38.4%	?	-4.6%	·	14.6µM*	?	?	59.9%
Oc1cccc(Cl)c1	·	9.1%	·	·	·	·	·	·	·	·
COc1cc2c(c(OC)c1OC)-c1ccc(O)cc1C(NC(C)=O)CC2 (stereo unspecified)	-2.1%	·	4.1%	i	1.4%	·	·	·	·	·
N[C@H](Cn1ccc(=O)[nH]c1=O)C(=O)O	·	-20.4%[1.9 µM]	·	·	·	·	·	·	·	·
CCOC(=O)CC(SP(=O)(OC)OC)C(=O)OCC (stereo unspecified)	·	-68.1%	·	·	·	·	·	·	·	·
O=[N+]([O-])c1ccc(N2CCOCC2)c2c1no[n+]2[O-]	3.16µM*	·	·	·	-100.6%	·	18.4µM*	13µM*	5.17µM*	?
COc1cc2c(c(OC)c1OC)-c1ccc(O)cc1[C@@H](NC(C)=O)CC2	?	·	-13.0%	?	10.6%	·	?	7.5%	0.517µM*	?
O=C1NCN(c2ccccc2)C12CCN(C(c1cccc3ccccc13)c1nnnn1Cc1ccccc1)CC2 (stereo unspecified)	?	·	-38.8%	·	-8.0%	·	·	·	·	·
CN(C)c1ccc(N)cc1	·	-153.0%	·	·	·	·	·	·	·	·
O=[N+]([O-])c1oc2ccc3ccccc3c2c1CCO	4.47µM*	·	?	?	4.0%	·	0.82µM*	1.16µM*	?	6.7%
COc1ccc(C(c2nnnn2C2CCCCC2)N2CCC3(CC2)C(=O)NCN3c2ccccc2)cc1 (stereo unspecified)	?	·	?	?	-44.2%	·	?	-21.1%	18.4µM*	-3.9%
